Consider eleven compounds from ChEMBL document CHEMBL3988442, “University of Dundee, Small-Polar-MMV Screening Library” (2021).

Set-up in all cases: scale not given: direction of the effect not stated beside the values
In experiment [1] the target is Protein translocase subunit SecA (Escherichia coli (strain K12)) (UniProt P10408). In words: Assay to Identify E. coli SecA ATPase Inhibitors. It is filed as functional. To be noted: 30 µM.
For experiment [2], the target named is T1, Ubiquitin-activating enzyme e1, putative (Leishmania donovani (strain BPK282A1)) (UniProt E9BSI1).
T1 sequence (whole entry): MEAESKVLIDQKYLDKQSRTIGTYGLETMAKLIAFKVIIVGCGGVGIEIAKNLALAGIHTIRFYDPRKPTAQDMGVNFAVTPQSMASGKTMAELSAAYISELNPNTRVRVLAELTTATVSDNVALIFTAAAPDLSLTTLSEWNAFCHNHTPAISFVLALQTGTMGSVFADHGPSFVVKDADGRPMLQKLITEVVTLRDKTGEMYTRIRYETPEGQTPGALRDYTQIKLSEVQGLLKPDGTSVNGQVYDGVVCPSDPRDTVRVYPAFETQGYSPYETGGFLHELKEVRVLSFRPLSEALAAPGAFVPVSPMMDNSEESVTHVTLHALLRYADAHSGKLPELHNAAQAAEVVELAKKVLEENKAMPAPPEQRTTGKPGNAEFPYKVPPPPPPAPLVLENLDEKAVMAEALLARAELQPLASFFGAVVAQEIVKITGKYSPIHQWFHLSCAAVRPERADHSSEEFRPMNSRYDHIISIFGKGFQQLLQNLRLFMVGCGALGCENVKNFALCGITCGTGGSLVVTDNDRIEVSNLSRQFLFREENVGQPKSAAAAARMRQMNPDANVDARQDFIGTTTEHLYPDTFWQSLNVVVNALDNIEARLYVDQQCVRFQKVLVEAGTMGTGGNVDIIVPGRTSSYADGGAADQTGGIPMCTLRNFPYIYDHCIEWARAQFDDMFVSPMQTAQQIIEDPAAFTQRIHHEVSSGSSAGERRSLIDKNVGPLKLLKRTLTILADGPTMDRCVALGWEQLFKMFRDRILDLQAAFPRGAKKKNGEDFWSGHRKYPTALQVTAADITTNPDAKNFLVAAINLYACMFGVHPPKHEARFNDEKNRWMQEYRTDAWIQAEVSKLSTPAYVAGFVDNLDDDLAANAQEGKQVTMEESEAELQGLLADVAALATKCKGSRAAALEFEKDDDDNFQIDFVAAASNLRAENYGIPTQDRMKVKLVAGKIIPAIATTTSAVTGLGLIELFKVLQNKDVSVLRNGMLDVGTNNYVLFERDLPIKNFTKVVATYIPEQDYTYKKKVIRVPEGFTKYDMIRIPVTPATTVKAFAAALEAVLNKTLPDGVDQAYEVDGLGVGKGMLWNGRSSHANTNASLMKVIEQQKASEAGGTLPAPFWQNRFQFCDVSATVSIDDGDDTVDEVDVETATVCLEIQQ
The experiment in a line: Leishmania donovani Ubiquitin Activating Enzyme (LdE1). It is filed as functional. The note with it: 30 µM.

Experiment [3] deals with AMP-activated protein kinase, AMPK (Homo sapiens) (UniProt P54646+O43741+P54619+Q9UGJ0+Q9Y478+Q13131+Q9UGI9). In words: AMP-dependent Kinase enzyme assay. An in vitro enzyme assay that detects ADP turnover that is directly proportional to AMPK activity. This uses naive AMPK that is activated during the assay with MK-8722. In kind it is functional. To be noted: 30 µM.
Experiment [4] addresses Sialic acid-binding Ig-like lectin 9 (Homo sapiens) (UniProt Q9Y336). In words: Hs-Siglec9 ALPHAscreen SOP 20170721. To be noted: 10 µM.
For the next experiment, the system named is Trypanosoma cruzi. The experiment in a line: Trypanosoma cruzi phosphomannomutase and mannose-1-phosphate guanylyltransferase assay. It is filed as functional. To be noted: 10 µM.
Experiment [5] addresses T2, Arginase-2, mitochondrial (Homo sapiens) (UniProt P78540).
T2 sequence (whole entry): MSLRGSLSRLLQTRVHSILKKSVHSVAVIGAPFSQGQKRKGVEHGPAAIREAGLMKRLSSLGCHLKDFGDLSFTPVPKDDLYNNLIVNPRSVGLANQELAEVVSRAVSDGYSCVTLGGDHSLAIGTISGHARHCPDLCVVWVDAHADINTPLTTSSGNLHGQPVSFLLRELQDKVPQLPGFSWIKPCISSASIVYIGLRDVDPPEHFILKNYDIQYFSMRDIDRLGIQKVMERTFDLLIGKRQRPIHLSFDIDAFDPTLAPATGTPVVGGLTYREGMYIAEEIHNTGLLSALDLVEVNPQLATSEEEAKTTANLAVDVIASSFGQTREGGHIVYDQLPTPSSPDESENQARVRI
In words: in vitro enzyme assay to detect the production of urea directly proportional to the activity of Arginase II. Note: in the data most compounds retested in dose-response had high values. In kind it is functional. The note with it: 33.3 µM.

For experiment [6], the target named is T3, Proteasome subunit beta (Trypanosoma cruzi) (UniProt O96673).
T3 sequence (whole entry): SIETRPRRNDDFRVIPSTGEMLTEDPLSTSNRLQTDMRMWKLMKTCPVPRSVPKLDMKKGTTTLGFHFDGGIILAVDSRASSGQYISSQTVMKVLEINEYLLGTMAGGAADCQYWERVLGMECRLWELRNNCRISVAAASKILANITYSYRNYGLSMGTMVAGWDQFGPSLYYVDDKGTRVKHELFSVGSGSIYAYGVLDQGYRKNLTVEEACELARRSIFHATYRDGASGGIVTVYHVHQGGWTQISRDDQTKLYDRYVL
In words: Trypanosoma cruzi proteasome chymotrypsin-like activity (TcProtChymo) assay. Note: in the data most compounds retested in dose-response had high values. It is filed as functional. The note with it: 9.37 µM.

For the next experiment, the species on record is Homo sapiens. The experiment in a line: To identify inhibition of the IFN signalling (Jak-Stat) pathway via expression of an eGFP reporter gene under the control of an IFN-stimulated response element (ISRE) containing MxA promoter. The note with it: 30 µM. It is filed as functional.
Experiment [7] addresses T4, Tyrosyl-tRNA synthetase, putative (Trypanosoma cruzi (strain CL Brener)) (UniProt Q4DSP6).
T4 sequence (whole entry): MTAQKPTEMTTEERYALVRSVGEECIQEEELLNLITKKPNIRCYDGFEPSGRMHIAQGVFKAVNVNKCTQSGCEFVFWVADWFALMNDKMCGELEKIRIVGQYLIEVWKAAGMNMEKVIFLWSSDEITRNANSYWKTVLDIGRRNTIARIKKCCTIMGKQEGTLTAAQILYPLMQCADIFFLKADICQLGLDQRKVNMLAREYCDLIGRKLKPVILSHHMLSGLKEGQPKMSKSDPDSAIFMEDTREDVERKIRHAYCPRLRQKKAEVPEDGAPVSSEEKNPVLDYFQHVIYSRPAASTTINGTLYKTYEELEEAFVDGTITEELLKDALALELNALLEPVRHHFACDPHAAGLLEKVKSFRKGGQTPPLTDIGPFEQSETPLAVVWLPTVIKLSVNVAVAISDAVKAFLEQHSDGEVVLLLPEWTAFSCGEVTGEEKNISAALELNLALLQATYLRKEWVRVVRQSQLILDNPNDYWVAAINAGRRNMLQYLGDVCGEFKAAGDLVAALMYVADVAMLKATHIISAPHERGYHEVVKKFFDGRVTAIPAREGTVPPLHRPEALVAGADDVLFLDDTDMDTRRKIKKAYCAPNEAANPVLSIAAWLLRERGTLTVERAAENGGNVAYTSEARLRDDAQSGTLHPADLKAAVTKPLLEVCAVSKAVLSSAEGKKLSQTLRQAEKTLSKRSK
The experiment in a line: Trypanosoma cruzi tyrosyl tRNA synthetase (TcYRS) _High Tyrosine SOP. Note: in the data most compounds retested in dose-response had high values. It is filed as functional. The note with it: 30 µM.

Experiment [8] deals with T4, Tyrosyl-tRNA synthetase, putative (Trypanosoma cruzi (strain CL Brener)). In words: Trypanosoma cruzi tyrosyl tRNA synthetase (TcYRS) SOP. It is filed as functional. To be noted: 30 µM.
Experiment [9] has as its target Chromo domain-containing protein 1 (Saccharomyces cerevisiae (strain ATCC 204508 / S288c) (Baker's yeast)) (UniProt P32657). The experiment in a line: ScCHD-1 Enzyme Inhibition Assay. Note: in the data most compounds retested in dose-response had high values. In kind it is functional. To be noted: 30 µM.

The structures appear in SMILES notation. For some of these results: Potency and affinity values are given separately.

Chromo domain-containing protein 1 (Saccharomyces cerevisiae (strain ATCC 204508 / S288c) (Baker's yeast)), sequence (P32657 whole entry, the tested form may be a part): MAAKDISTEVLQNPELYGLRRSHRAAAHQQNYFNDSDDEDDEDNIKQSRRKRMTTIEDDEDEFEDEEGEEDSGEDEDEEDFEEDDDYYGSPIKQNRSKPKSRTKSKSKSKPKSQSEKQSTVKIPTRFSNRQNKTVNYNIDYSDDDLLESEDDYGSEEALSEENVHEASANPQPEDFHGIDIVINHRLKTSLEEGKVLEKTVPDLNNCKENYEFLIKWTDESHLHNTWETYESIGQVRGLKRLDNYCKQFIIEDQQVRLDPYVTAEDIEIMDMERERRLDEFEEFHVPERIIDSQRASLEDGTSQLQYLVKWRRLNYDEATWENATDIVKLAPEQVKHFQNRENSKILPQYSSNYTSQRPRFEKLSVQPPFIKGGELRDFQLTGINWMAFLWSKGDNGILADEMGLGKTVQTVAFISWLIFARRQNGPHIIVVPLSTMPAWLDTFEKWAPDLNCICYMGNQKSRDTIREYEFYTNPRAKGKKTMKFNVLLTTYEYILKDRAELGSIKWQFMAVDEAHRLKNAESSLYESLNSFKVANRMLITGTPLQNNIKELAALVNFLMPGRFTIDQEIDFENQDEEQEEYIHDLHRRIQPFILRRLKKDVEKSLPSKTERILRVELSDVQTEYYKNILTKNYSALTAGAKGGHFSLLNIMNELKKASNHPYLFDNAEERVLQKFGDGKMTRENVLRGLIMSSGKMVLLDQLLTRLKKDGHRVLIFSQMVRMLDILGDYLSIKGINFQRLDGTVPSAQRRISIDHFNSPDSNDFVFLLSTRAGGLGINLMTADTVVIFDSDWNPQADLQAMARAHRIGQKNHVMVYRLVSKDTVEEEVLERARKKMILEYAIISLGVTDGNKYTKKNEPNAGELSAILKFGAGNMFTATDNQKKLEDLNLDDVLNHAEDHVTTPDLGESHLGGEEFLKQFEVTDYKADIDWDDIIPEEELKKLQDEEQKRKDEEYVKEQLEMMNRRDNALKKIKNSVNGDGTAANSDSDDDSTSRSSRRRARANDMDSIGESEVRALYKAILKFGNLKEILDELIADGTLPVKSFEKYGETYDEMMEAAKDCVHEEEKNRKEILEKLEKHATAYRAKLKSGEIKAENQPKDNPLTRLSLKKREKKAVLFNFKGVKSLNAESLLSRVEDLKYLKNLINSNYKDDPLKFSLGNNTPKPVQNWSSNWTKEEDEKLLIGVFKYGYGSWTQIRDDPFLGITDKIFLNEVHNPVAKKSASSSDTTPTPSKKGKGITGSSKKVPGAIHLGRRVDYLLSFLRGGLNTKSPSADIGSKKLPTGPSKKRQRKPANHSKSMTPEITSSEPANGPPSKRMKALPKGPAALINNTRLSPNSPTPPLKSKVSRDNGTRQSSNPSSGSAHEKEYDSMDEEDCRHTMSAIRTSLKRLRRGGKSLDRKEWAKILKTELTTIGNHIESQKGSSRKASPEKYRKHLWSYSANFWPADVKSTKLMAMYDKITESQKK
Protein translocase subunit SecA (Escherichia coli (strain K12)), sequence (P10408 whole entry): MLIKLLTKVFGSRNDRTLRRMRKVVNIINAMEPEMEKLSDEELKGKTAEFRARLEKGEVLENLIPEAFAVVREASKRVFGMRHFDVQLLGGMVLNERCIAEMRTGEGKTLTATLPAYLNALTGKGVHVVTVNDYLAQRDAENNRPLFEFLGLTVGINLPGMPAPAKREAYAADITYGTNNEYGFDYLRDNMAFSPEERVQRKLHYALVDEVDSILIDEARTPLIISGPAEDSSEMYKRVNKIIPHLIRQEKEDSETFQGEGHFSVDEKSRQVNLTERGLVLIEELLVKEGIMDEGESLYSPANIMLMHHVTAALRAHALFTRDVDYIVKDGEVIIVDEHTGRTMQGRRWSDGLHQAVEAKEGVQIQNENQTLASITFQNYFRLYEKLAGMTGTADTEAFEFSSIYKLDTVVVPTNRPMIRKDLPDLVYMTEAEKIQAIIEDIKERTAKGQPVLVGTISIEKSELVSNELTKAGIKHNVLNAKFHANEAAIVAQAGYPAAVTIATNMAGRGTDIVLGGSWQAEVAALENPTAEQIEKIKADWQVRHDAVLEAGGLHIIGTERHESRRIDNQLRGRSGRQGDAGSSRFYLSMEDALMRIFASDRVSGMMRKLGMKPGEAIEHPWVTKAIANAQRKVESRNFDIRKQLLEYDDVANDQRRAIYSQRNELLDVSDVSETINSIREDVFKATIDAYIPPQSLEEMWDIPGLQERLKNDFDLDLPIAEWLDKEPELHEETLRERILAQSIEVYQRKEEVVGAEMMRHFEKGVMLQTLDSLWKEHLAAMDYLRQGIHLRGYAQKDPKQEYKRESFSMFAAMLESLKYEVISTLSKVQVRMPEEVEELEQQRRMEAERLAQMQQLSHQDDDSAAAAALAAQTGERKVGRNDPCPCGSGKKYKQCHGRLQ
Sialic acid-binding Ig-like lectin 9 (Homo sapiens), sequence (Q9Y336 whole entry): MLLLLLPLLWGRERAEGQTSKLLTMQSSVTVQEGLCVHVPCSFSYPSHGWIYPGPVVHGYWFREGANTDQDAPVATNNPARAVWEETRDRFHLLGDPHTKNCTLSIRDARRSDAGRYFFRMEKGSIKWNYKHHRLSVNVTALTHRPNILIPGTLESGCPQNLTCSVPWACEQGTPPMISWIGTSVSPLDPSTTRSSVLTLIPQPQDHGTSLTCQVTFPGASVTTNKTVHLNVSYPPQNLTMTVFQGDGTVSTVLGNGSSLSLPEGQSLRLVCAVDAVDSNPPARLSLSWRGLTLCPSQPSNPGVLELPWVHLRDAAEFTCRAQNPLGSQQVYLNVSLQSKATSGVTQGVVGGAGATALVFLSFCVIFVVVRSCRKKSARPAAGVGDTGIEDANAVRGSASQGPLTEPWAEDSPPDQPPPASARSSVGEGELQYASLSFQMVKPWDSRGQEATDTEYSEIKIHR

In the case of `CCOc1ccc(N2CCCN=C2NC(=O)c2cccc(Cl)c2)cc1`, the Percent Effect was -0.891% in experiment [1]; 5.2% in experiment [2]; 1.42% in experiment [3]; 2.2% in experiment [4]; -4.62% in the experiment on Trypanosoma cruzi; -13.8% in experiment [5]. In addition, the Percent Effect in experiment [6] is 14.6%; in the experiment listed under Homo sapiens it was 1.55%; in [7], 3.23%; in experiment [8] it was 13.6%; in experiment [9], 0.903%.

For the compound `Cc1ncsc1C(=O)NC1CCN(CC(=O)NCc2ccccc2)CC1`, the Percent Effect is -3.36% in experiment [1]; 13.2% in [2]; 0.646% in experiment [3]; 1.72% in experiment [4]; 2.71% with Trypanosoma cruzi; -1.8% in experiment [5]. Also, the Percent Effect in experiment [6] is 7.02%; in the experiment listed under Homo sapiens, -2.18%; in experiment [7], 9.36%; in experiment [8], 16.1%; in [9], -2.75%.

`O=C(c1cc(COc2ccc3c(c2)OCO3)[nH]n1)N1CC=CC1CO` (stereo unspecified): the Percent Effect in experiment [1] was -3.88%; in [2], -2.74%; in experiment [3], 9.97%; in [4] it was 22.3%; in the experiment with Trypanosoma cruzi, -5.36%; in experiment [5], 0.399%. Further, the Percent Effect is 15.3% in [6]; 9.04% in the experiment listed under Homo sapiens; 3.12% in experiment [7]; -8.64% in experiment [8]; 0.567% in experiment [9].

Take `CC(Cn1cccn1)NCc1nc(-c2cccc(Cl)c2)no1` (stereo unspecified): the Percent Effect is -2.57% in experiment [1]; -2.63% in [2]; 1.2% in experiment [3]; 3.09% in experiment [4]; 4.76% in the experiment on Trypanosoma cruzi; 0% in [5]. For the same compound, the Percent Effect in experiment [6] worked out at 5.33%; in the experiment filed under Homo sapiens, 11.7%; in experiment [7], 3.45%; in [8], 11.1%; in experiment [9] it was 2.72%.

With `O=C1[C@@H]2CCN(Cc3ccncc3)C[C@@H]2OCCN1c1ccccc1`, the Percent Effect in experiment [1] is -4.52%; in [2], 8%; in experiment [3] it was 4.63%; in experiment [4], 0.633%; with Trypanosoma cruzi, 4.33%; in experiment [5], -3.5%. In addition, the Percent Effect was 15.6% in [6]; -13.1% in the experiment filed under Homo sapiens; 8.51% in [7]; 14.1% in experiment [8]; -5.17% in experiment [9].

For the compound `Cc1nc(C)c(CC(=O)N2C[C@H]3CC[C@@H]2CN(C(=O)N(C)C)C3)c(=O)[nH]1`, the Percent Effect is -12.8% in experiment [1]; 0% in experiment [2]; -2.11% in experiment [3]; -2.97% in experiment [4]; -5.18% in the experiment with Trypanosoma cruzi; -1.74% in experiment [5]. For the same compound, the Percent Effect is -2.49% in [6]; 26.8% in the experiment listed under Homo sapiens; -1.07% in experiment [7]; -1.24% in experiment [8]; -2.75% in experiment [9].

Regarding `COc1ccc2c(c1)CCN(CCC(=O)O)CC2`, the Percent Effect is 0.2% in experiment [1]; 16.2% in experiment [2]; -5.1% in [3]; 15.3% in [4]; 1.74% in the experiment on Trypanosoma cruzi; 1.91% in experiment [5]. Moreover, the Percent Effect in experiment [6] was 13.6%; in the experiment filed under Homo sapiens, 6.58%; in experiment [7], 5.82%; in [8] it was 17.1%; in [9] it was -1.92%.

Take `c1csc(-c2nc(CNC3CCc4ncnn4C3)co2)c1` (stereo unspecified): the Percent Effect was -3.96% in experiment [1]; 7.79% in [2]; -1.01% in experiment [3]; 1.84% in [4]; -5.24% in the experiment on Trypanosoma cruzi; 2.13% in [5]. Besides, the Percent Effect is 4.22% in experiment [6]; 20.4% in the experiment listed under Homo sapiens; 2.91% in experiment [7]; 9.76% in experiment [8]; -4.74% in experiment [9].

For the compound `Cc1csc([C@@H]2C[C@@H]3CCN(C(=O)c4ccnnc4)C[C@H]3O2)n1`, the Percent Effect in [1] was 0.296%; in experiment [2], 2.6%; in experiment [3], 5.97%; in experiment [4], 6.2%; in the experiment on Trypanosoma cruzi, -0.296%; in experiment [5] it was -0.645%. The Percent Effect in [6] was -0.174%; in the experiment filed under Homo sapiens, 12.4%; in [7] it was 6.35%; in experiment [8] it was 8.97%; in experiment [9], -1.14%.

In the case of `COc1cc(C)nc(N2CCN(C(=O)c3ccccc3C)CC2)n1`, the Percent Effect in experiment [1] is -6.89%; in experiment [2], 2.7%; in experiment [3], -5.76%; in [4] it was 17.5%; with Trypanosoma cruzi it was 8.4%; in experiment [5] it was -13.2%. In addition, the Percent Effect is 1.8% in experiment [6]; 9.59% in the experiment filed under Homo sapiens; 5.42% in experiment [7]; 18.5% in [8]; -18.4% in experiment [9].

For `O=C(c1ccsc1)N1C[C@@H]2C[C@@H](c3nnc(C4CC4)o3)O[C@@H]2C1`, the Percent Effect in experiment [1] was -1.51%; in experiment [2], 7.79%; in experiment [3], 6.12%; in experiment [4], 6.45%; in the experiment on Trypanosoma cruzi it was -4.63%; in [5], 5.81%. The Percent Effect in [6] was 3.31%; in the experiment listed under Homo sapiens it was 15%; in experiment [7] it was 1.06%; in experiment [8] it was 3.85%; in [9], -4.38%.
